Among all 2,700 compounds or so, about 160 (5.9%) showed an effect of 50% or more. The full list was thinned out, with strong results kept by preference.
Target: Nonstructural protein 3 (Zika virus) (UniProt A0A024AXB9)
[1] = PRVABC59, Concentration 15.0 uM, Number of replicates 1.0

Chain of Nonstructural protein 3 (Zika virus) (A0A024AXB9 as listed by the source): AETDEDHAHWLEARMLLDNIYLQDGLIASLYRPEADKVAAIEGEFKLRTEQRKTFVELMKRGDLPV

`O=C(NCCCSc1ccccc1)c1cc(Cl)ccc1NS(=O)(=O)c1ccc(Oc2ccccc2Cl)cc1` showed an inhibition [1] of 21.8%.
`N#C[C@@H](NC(=O)c1cc(Cl)ccc1NS(=O)(=O)c1ccc(Oc2ccccc2Cl)cc1)c1ccc(F)cc1` was tested, and the inhibition [1] was 28.7%.
`Cc1cc(CO)c2cccc(Cc3cccc(C(=O)N(c4ncccn4)S(=O)(=O)c4ccc(N)cc4)c3)c2n1` gave an inhibition (PRVABC59, Concentration 49.95 uM, Number of replicates 2.0, Standard deviation 0.9333358068338657 %) of 1.86% and an inhibition (PRVABC59, Concentration 99.9 uM, Number of replicates 2.0, Standard deviation 0.5295896500552713 %) of 17.8%.
In the case of `Cc1cc(CO)c2cccc(Cc3ccccc3C(=O)N(c3ncccn3)S(=O)(=O)c3ccc(N)cc3)c2n1`, the inhibition (PRVABC59, Concentration 49.95 uM, Number of replicates 2.0, Standard deviation 0.5295893128804832 %) is reported as 2.68% and the inhibition (PRVABC59, Concentration 99.9 uM, Number of replicates 2.0, Standard deviation 0.15206043463069627 %) is reported as 8.61%.
`Cc1cc(CO)c2cccc(CC(=O)N(c3ncccn3)S(=O)(=O)c3ccc(N)cc3)c2n1` was tested, and the inhibition (PRVABC59, Concentration 49.95 uM, Number of replicates 2.0, Standard deviation 0.08143445481880901 %) was 93.4% and the inhibition (PRVABC59, Concentration 99.9 uM, Number of replicates 2.0, Standard deviation 0.09670172922339526 %) was 93.5%.
In the case of `c1ccn2c(CNCC3CCOCC3)nnc2c1`, the inhibition (PRVABC59, Concentration 49.5 uM, Number of replicates 2.0, Standard deviation 1.8796463523944162 %) is reported as -1.69%, the inhibition (PRVABC59, Concentration 99.01 uM, Number of replicates 2.0, Standard deviation 2.0631141970669455 %) is reported as -2.09% and the inhibition (PRVABC59, Concentration 198.0 uM, Number of replicates 2.0, Standard deviation 1.9030296768293513 %) is reported as -4.01%.
Work on `Cc1cc(Br)ccc1CNC(=O)c1cc(Cl)ccc1NS(=O)(=O)c1ccc(Oc2ccccc2Cl)cc1` yielded an inhibition [1] of 27.2%.
`O=C(Nc1ccccc1Cc1ccccc1)c1cc(Cl)ccc1NS(=O)(=O)c1ccc(Oc2ccccc2Cl)cc1` gave an inhibition [1] of 55.2%.
Work on `O=C(NCCc1nc(-c2ccc(Cl)cc2)no1)c1cc(Cl)ccc1NS(=O)(=O)c1ccc(Oc2ccccc2Cl)cc1` yielded an inhibition [1] of 20.2%.
In the case of `COc1cc(NC(=O)c2cc(Cl)ccc2NS(=O)(=O)c2ccc(Oc3ccccc3Cl)cc2)c(Cl)cc1Cl`, the inhibition [1] is reported as 35%.
Work on `O=C(Nc1ccc(C(F)(F)F)cc1)c1cc(Cl)ccc1NS(=O)(=O)c1ccc(Oc2ccccc2Cl)cc1` yielded an inhibition [1] of 26.8%.
`CNC(=O)c1ccccc1NC(=O)c1cc(Cl)ccc1NS(=O)(=O)c1ccc(Oc2ccccc2Cl)cc1` showed an inhibition [1] of 12.1%.
`COc1ccc(NC(C)=O)cc1NC(=O)c1cc(Cl)ccc1NS(=O)(=O)c1ccc(Oc2ccccc2Cl)cc1` showed an inhibition [1] of 55%.
`COc1c(Cl)cccc1NC(=O)c1cc(Cl)ccc1NS(=O)(=O)c1ccc(Oc2ccccc2Cl)cc1` showed an inhibition [1] of 38.1%.
`O=C(Nc1ccc(SC(F)(F)F)cc1)c1cc(Cl)ccc1NS(=O)(=O)c1ccc(Oc2ccccc2Cl)cc1` gave an inhibition [1] of 45.3%.
With `O=C(NCc1ccc(-c2ccccn2)cc1)c1cc(Cl)ccc1NS(=O)(=O)c1ccc(Oc2ccccc2Cl)cc1` the inhibition [1] was 31.7%.
Molecule `O=C(NCc1nc(-c2ccccn2)no1)c1cc(Cl)ccc1NS(=O)(=O)c1ccc(Oc2ccccc2Cl)cc1` has an inhibition [1] of 54%.
With `O=C(Nc1ccccc1Sc1ccccc1)c1cc(Cl)ccc1NS(=O)(=O)c1ccc(Oc2ccccc2Cl)cc1` the inhibition [1] was 25.8%.
Work on `O=C(Nc1ccc(OC(F)F)cc1)c1cc(Cl)ccc1NS(=O)(=O)c1ccc(Oc2ccccc2Cl)cc1` yielded an inhibition [1] of 57.7%.
`CN1C(=O)c2ccc(NC(=O)C3CCN(c4ccc(C=O)cc4)CC3)cc2C1=O` gave an inhibition (PRVABC59, Concentration 50.0 uM, Number of replicates 1.0) of 28.5%.
`c1ccc2[nH]c(CC3CCN(c4ncnc5[nH]ccc45)CC3)nc2c1` was tested, and the inhibition (PRVABC59, Concentration 49.5 uM, Number of replicates 2.0, Standard deviation 0.8729323765409018 %) was -3.7%, the inhibition (PRVABC59, Concentration 99.01 uM, Number of replicates 2.0, Standard deviation 2.6991147561762485 %) was 1.52% and the inhibition (PRVABC59, Concentration 198.0 uM, Number of replicates 2.0, Standard deviation 4.214592802372255 %) was 7.18%.
With `CC(CNC(=O)c1cc(Cl)ccc1NS(=O)(=O)c1ccc(Oc2ccccc2Cl)cc1)(c1ccccc1)c1ccccc1` the inhibition [1] was 31.7%.
With `COc1cccc(CCNC(=O)c2cc(Cl)ccc2NS(=O)(=O)c2ccc(Oc3ccccc3Cl)cc2)c1` the inhibition [1] was 27.6%.
In the case of `O=C(c1cc(Cl)ccc1NS(=O)(=O)c1ccc(Oc2ccccc2Cl)cc1)N1CCN(c2ccccc2O)CC1`, the inhibition [1] is reported as -1.02%.

— ChEMBL document CHEMBL5606458, “ASAP - ZIKV NS2B-NS3 protease fluorescence single point” (2024)
